Shown is part of a subset that was picked to be rich in hits.
Sm TGR block = inhibitors of Schistosoma mansoni thioredoxin glutathione reductase; purified TGR, DTNB reduction, TNB absorbance 405 nm; Potency, µM (top dose mostly 114 µM), most hits filed as inhibitors; Q962Y6; 3% of 360,000 active; further: nearly all actives have a fitted effect of over 60% in size
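Kinetic colorimetric format: TGR-catalysed, NADPH-driven DTNB reduction monitored via TNB absorbance. Enzyme dispensed at 20 nM; compound exposure 15 min at room temperature before reaction start.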
FBPA Giardia inh = blocks Giardia fructose-bisphosphate aldolase activity; purified Giardia FBPA; Potency, µM (titrated, usually from 59.6 µM), actives largely listed as inhibitors; 0.71% of 290,000 active; AID 2451; further: nearly all actives have a fitted effect of over 55% in size
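40 nM FBPA preincubated 10 min at RT with compound (up to 57.5 uM final), then substrate plus GAPDH/TPI/NAD/arsenate coupling and diaphorase/resazurin added. Fluorescence read after 20 min at RT, 525/598 nm.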
Tb PYK inh = T. brucei pyruvate kinase inhibition; Q57TT1; TbPYK enzyme, Kinase-Glo Plus ATP luminescence, 45 min; Potency, µM (top dose mostly 76.8 µM), most hits filed as inhibitors; 0.12% of 410,000 active; further: nearly all actives have a fitted effect of over 50% in size
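Screened from lowest to highest concentration, compounds were pinned into TbPYK/substrate mixtures, and ADP (130 uM final) was added. Plates sat at room temperature for 45 min prior to Kinase-Glo Plus detection by luminescence.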
LmPK inh = blocks Leishmania mexicana pyruvate kinase activity; Q27686; purified LmPK, Kinase-Glo ATP luminescence, 1 h; Potency, µM (doses to about 57.5 µM), most hits filed as inhibitors; 0.37% of 290,000 active; AID 1721
Target sequence (Q27686 whole entry, looked up): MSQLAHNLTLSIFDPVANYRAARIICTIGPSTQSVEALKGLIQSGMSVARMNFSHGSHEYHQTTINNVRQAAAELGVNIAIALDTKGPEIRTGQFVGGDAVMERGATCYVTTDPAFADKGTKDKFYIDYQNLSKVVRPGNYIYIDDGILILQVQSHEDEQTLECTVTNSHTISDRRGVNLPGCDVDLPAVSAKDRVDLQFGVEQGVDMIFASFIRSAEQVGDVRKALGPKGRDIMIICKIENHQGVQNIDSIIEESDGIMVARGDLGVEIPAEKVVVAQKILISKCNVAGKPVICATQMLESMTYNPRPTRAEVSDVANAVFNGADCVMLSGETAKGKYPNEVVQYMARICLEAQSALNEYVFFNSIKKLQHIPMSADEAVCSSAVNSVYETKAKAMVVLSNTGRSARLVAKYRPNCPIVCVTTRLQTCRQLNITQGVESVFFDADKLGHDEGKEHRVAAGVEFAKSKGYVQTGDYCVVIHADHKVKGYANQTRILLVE
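Pyruvate kinase activity monitored as ATP production (luciferase luminescence). Conditions: 0.1 nM enzyme, 0.5 mM PEP, 0.1 mM ADP, 1 h, RT; normalized against uninhibited and no-enzyme wells.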
Cycloheximide cs = counter-screen for Shiga toxin inhibitors: cycloheximide protein synthesis inhibition | cell reporter, cycloheximide protein synthesis inhibition counterscreen | max response, % | 12% of 300,000 active | AID 2314; in the data active means max response mostly above about 13%, no sharp cut-off; inactive means mostly below about 14%; further: read at 38.3 µM for the half of the compounds with a filed dose
Shiga inhibitor = Shiga toxin inhibition | AID 2315 | inhibition, % at 38.7 µM | Vero cells, Shiga toxin protein synthesis inhibition reporter | 9.2% of 290,000 active; in the data active means inhibition mostly above about 28%, no sharp cut-off; inactive means mostly below about 43%
Numbers stand for hits; - = inactive; ? = inconclusive; . = not tested or not shown; [ ] = another dose, or the depositor's remark. Unless noted, the call rests on the fitted dose curve; in most records, active means well fitted curve in the direction sought with a large enough effect; inconclusive means small, poorly fitted or top-dose-only effect, or another doubt; inactive means no such curve, though single readings can be large; an effect the other way counts as inactive or inconclusive.

SMILES	Sm TGR block	FBPA Giardia inh	Tb PYK inh	LmPK inh	Cycloheximide cs	Shiga inhibitor
CC1CN=C(N(C(=O)Nc2ccccc2)C(C)c2ccccc2)S1 (stereo not drawn)	-	-	-	-	13.3	-
COc1cccc(CN(C(=O)c2cc3ccccc3oc2=O)C2CC2)c1	-	-	-	-	26	78
O=C(/C=C/Nc1ccc(S(=O)(=O)Nc2ncccn2)cc1)c1cccs1	-	-	-	-	25	55
CC1CCN(c2nnc(-c3cccs3)c3ccccc23)CC1	-	-	-	-	15.9	-
CC(=O)/C(N=Nc1ccc2c(c1)OCCO2)=C(\C)O	-	-	-	-	81.6	135.6
CCCCCn1c(-c2ccco2)nc2nc3ccccc3nc21	?	-	-	-	9.2	-
Cc1sc(NC(=O)c2ccco2)c(C(c2ccccc2)N2CCC(C)CC2)c1C (stereo not drawn)	-	-	-	-	-	-
COc1ccc2c(c1)C(=O)[C@@H](OC(=O)Nc1cc(OC)c(OC)c(OC)c1)[C@H](c1ccc(OC)c(Br)c1)O2	.	-	.	.	.	.
C/C(N)=C(/C#N)C(=O)CSc1nnc(Nc2cccc(C)c2C)s1	-	-	-	-	22	40
CCOc1nc(Nc2ccc(OC)cc2)nc(OCC)n1	-	-	-	-	-	-
Cc1[nH]c2ccc(C(=O)N3CCC(C(N)=O)CC3)cc2c1C	.	.	-	.	.	.
OC[C@@H]1CN(Cc2ccco2)C[C@H](n2cnc3c(N4CCN(c5ccccc5)CC4)ncnc32)O1	.	.	-	.	.	.
CC(CCc1ccccc1)NC(=O)c1ccc2nc(N3CCOCC3)sc2c1 (stereo not drawn)	-	-	-	-	-	-
COc1ccc(/C(C)=N/Nc2nc3ccccc3nc2C)cc1OC	-	-	-	-	34	57
O=C(O)/C=C/C(=O)Nc1ccc(Oc2ncnc3cc(Cl)ccc23)nc1	8.91µM	-	-	-	26.5	58.4
O=C(Cn1nnc2ccccc21)c1cccc([N+](=O)[O-])c1	-	-	-	-	-	-
CN(C(=O)c1cccc(NC(=O)Cc2cccc(NC(=O)C3CCCN(C(=O)CCc4ccccc4)C3)c2)c1)C1CCC1 (stereo not drawn)	.	.	-	.	.	.
COc1ccc(Cc2c(C3CCCCC3)nc3ccc(Cl)cn23)c(C)c1	.	.	-	.	.	.
CC1(C(=O)NS(=O)(=O)c2cccc(Cl)c2)CCN1C(=O)CCc1ccccc1 (stereo not drawn)	.	.	-	.	.	.
Cc1ccc(NC(=O)CCCC2CCCCC2)c(O)c1	-	.	-	-	34.3	109.3
Cc1ccc(C)c(NC(=O)/C(C#N)=C/c2ccc[nH]2)c1	-	.	-	-	33.0	-
CCn1cc(C(=O)OCC(=O)Nc2cccc(C(C)=O)c2)c(=O)c2ccc(C)nc21	-	.	-	.	.	.
Cc1c(C(=O)NCc2ccccc2)sc2nc3n(c(=O)c12)CCCCC3	?	.	-	.	.	.
Cc1csc(SCC(=O)Nc2ccccc2)n1	-	-	-	-	11.3	65.5
OC[C@@H]1[C@@H](O)[C@H](O)[C@H]2[C@@H](O)CCN21	.	-	.	.	-	-
SMILES	Sm TGR block	FBPA Giardia inh	Tb PYK inh	LmPK inh	Cycloheximide cs	Shiga inhibitor
CCc1ccc(NC(=O)Nc2ccccc2OCc2cc(=O)n3ccccc3n2)cc1	-	.	-	.	.	.
COC(=O)CCCC1=CC2=C(c3ccccc3)C(=O)C(C)(OC(=O)C3CCCC3)C(=O)C2=CN1Cc1ccco1 (stereo not drawn)	22µM	?	-	-[11.5 µM]	-	-
Nn1cnnc1SCC(=O)Nc1ccc(C2CCCCC2)cc1	-	-	-	-	50	81
C=CCSc1nc2ccccc2n1C(=O)/C=C/c1cc(OC)c(OC)c(OC)c1	-	-	-	-	49	111
COc1cc2c(cc1OC)C(c1ccc(F)cc1)N(c1cccc(C#N)c1)C(=O)C2 (stereo not drawn)	-	.	-	.	.	.
O=C(c1ccc(Br)cc1)c1cc2ccc(O)cc2oc1=O	35µM	-	-	-	-	-
COc1ccc(N(CC(=O)Nc2ccc3c(c2)OCCO3)S(=O)(=O)c2cccnc2)cc1	-	-	-	-	20.1	-
Cc1cc2cc(CNC(=O)c3ccc4c(c3)OCO4)ccc2[nH]1	-	-	-	-	19.8	-
COC(=O)c1[nH]c(=O)c2ccccc2c1OCc1ccccc1	-	-	-	-	-	-
Cc1ccc(-c2n[nH]c(=S)n2/N=C/C=C\c2ccccc2[N+](=O)[O-])cc1	-	?	?	-	-	-
CCC1CCC/C1=N\NC(=O)c1ccoc1C (stereo not drawn)	-	.	-	-	38	86
O=C(Nc1cccc(F)c1)NC1CCCCC1	-	-	?	-	32	96
O=C(NCCSc1ccccc1)c1cccnc1	-	-	-	-	49	83
CCc1nc2c(OCc3cccc(Cl)c3)cccn2c1N(C)C(=O)c1ccco1	.	.	-	.	.	.
CCOC(=O)CSc1nc2cc(OC)c(OC)cc2c2nc(-c3ccccc3)nn12	-	.	-	.	.	.
CN1CCCC(OC(=O)c2ccc3c(c2)OCCO3)C1 (stereo not drawn)	-	-	-	-	13	-
NC(=O)c1ccsc1NC(=O)CCS(=O)(=O)c1ccc(Cl)cc1	3.16µM	.	-	.	.	.
O=C1O/C(=C/Br)CCC1c1cccc2ccccc12 (stereo not drawn)	.	-	.	.	.	.
COc1ccc(-c2oc3cc(O)c(OC)c(O)c3c(=O)c2OC)cc1	-	-	-	-	16.3	-
COc1cc(OC)cc(C(=O)NCc2n[nH]c(=S)n2-c2ccccc2OC)c1	-	-	11.2µM	?	-	-
CC(C)C(=O)Nc1ccc(N2CCN(C)CC2)c(F)c1	.	-	-	-	22.1	-
CCN(CC)C(=O)c1cn(-c2ccccc2)nc1-c1ccc2c(c1)OCCO2	.	-	-	-	-	-
Cc1nnc(SCc2nnc(-c3ccccc3Br)o2)s1	-	-	-	-	24	-
Cc1ccc(NC(=O)CNC(=O)c2cccs2)nc1	-	.	-	.	.	.
O=C(NN(C(=O)C1CC1)c1nc2ccccc2s1)C1CC1	-	-	-	-	46	60
SMILES	Sm TGR block	FBPA Giardia inh	Tb PYK inh	LmPK inh	Cycloheximide cs	Shiga inhibitor
Cc1ccccc1C(=O)NC(=S)Nc1cccc(NC(=O)C(C)C)c1	-	-	-	-	27.4	-
CCN(CC)S(=O)(=O)c1ccc(C)c(N=C=S)c1	40µM	-	-	-	-	-
Cc1ccccc1Nc1nnc(SCC(=O)Nc2ccccc2[N+](=O)[O-])s1	-	-	-	-	28	45
O=[N+]([O-])c1cccc2c(N3CCCC3)ccnc12	-	-	-	-	21	-
c1ccc(CNc2ccc3c(c2)ncn3C2CCCCC2)nc1	-	-	-	-	22	46
COc1ccc(C2CC2/C(=N/O)c2ccccc2)cc1 (stereo not drawn)	-	-	-	-	31	-
Cn1c(=O)cc(OCC(=O)NCc2cccs2)c2ccccc21	-	-	-	-	-	50.6
CCN(CC)C(=O)Cn1cc(S(=O)(=O)CC(=O)Nc2ccc(C(N)=O)cc2)c2ccccc21	?	-	-	-	-	-
Nc1nnc(SCc2ccc(F)cc2Cl)s1	-	-	-	-	31	47
Cc1nc(-c2ccccc2)sc1CCNC(=O)C(=O)Nc1ccc(F)c(Cl)c1	?	.	-	.	.	.
COc1cc(CNc2ccc(NC(C)=O)cc2)ccc1OCc1ccccc1C	-	-	-	-	46.4	87.5
COc1ccc(CNC(=O)c2sc(=O)n(Cc3cc(C(C)=O)ccc3OC)c2C)cc1	.	.	-	.	.	.
Cc1cc(C(=O)Nc2ccc(Cl)cc2)c(C)n1-c1ccccc1	50µM	?	-	-	-	-

Compound activity as filed in PubChem BioAssay.
